The panel holds about 83,000 compounds, 20% with a hit somewhere; the sample as a whole holds those more often.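 Interpretation: 100, growth as untreated; towards 0, rising growth inhibition; 0, no net growth; 0 to -100, cell death. Compounds scoring below 10 were considered active.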 Activity calls are given as the source filed them.

The experiment relates to SN12C renal. In words: NCI-60 one-dose screen, 48 h (100 = growth as untreated, 0 = no growth, -100 = all killed). Particulars: 10 µM unless noted. The method, then: Growth inhibition of the SN12C human tumor cell line is measured as a screen for anti-cancer activity. Cells are grown in 96 well plates and exposed to the test compound for 48 hours. Compounds are tested at a single concentration, which is 10^-5 M for most compounds. The reported endpoint is percent growth (GI% or GIPRCNT), where numbers from 0 - 100% represent growth inhibition, and numbers from -100% - 0 represent cell death. For example, a value of 40 represents 60% growth inhibition. A value of 0 means no net growth occurred over the course of the experiment. A value of -40 indicates 40% of cells at the beginning of the experiment died by the end of the experiment. A value of -100 means all cells are dead at the end of the experiment.
NCI-60 Human Tumor Cell Lines Screen was performed using the standard one-dose NCI protocol, which is described in more detail at https://dtp.cancer.gov/discovery_development/nci-60/default.htm.
Compounds with GIPRCNT values below 10 were considered active. Activity score was based on GIPRCNT using the following formula: […]
Score is 0 for GIPRCNT values of 100 or above, 50 for GIPRCNT values of 0, and 100 for GIPRCNT values of -100.
Regarding `O=C(Cn1c[n+](CC(=O)c2ccc(-c3ccccc3)cc2)c2ccccc21)Nc1cccc2cccnc12`, the growth is 14.9% (inactive).
For `Cc1cc2nc3c4cc(C=O)ccc4n(CCN(C)C)c3nc2cc1C`, the growth is 20.5% (inactive).
`Cc1ccc(-c2[nH][nH]c(=O)c2-c2nc3ccccc3s2)cc1`: the growth was 98.7% (inactive).
With `COc1cc2oc(-c3cccc(C(=O)Nc4ccc(Br)cc4)c3)cc(=O)c2c(OC)c1OC` the figure was 50.9% (inactive).
Consider `O=C(Nc1ccccc1C(=O)N/N=C(\c1ccccc1)c1ccccn1)c1ccc(F)cc1`, for which the growth was 26.6% (inactive).
For `O=S(=O)(NCCCNc1nccc(-c2c(-c3cccc(F)c3)nc3sccn23)n1)c1cccc(F)c1`, the growth is 56.3% (inactive).
Take `CC(=O)[C@H]1CCC/C=C/[C@@H]2C[C@H](O)C[C@H]2[C@H](O)/C=C/C(=O)O1`: the growth is 9.7% (active).
As for `C/C(=N\NC(=O)CSc1nc2ccccc2c(=O)n1CCc1ccc(S(N)(=O)=O)cc1)c1ccccn1`, the growth was 38.5% (inactive).
For `COc1cc(CC(=O)c2ccc(O)c(OC)c2)ccc1O`, the growth was 94.2% (inactive).
For `C#Cc1cccc(NC(=O)c2cccc(NC(=O)CCl)c2)c1`, the growth is -65.9% [8.25 µM] (active).
With `CCc1ccc(CNc2ccc(N3CCOCC3)c(C(=O)O)c2)cc1` the figure was 108% (inactive).
In the case of `Cc1cccc(-c2cn3ccnc3c(-c3ccc4ncn(Cc5ccccc5)c4c3)n2)c1` it was 95.3% (inactive); in that of `CN1CCN(CCNc2nccc(-c3c(-c4cccc(O)c4)nc4sccn34)n2)S1(=O)=O`, 70.3% (inactive).
In the case of `CCCN1[C@@H]2CC[C@H]1/C(=C\c1ccc(OC)c(OC)c1)C(=O)/C2=C/c1ccc(OC)c(OC)c1` it was 49.9% (inactive); in that of `COc1ccccc1/C=C1\Oc2cc(OCCN3CCCC3)ccc2C1=O`, 88.8% (inactive).
Consider `N#CC1C(C#N)C(C(=O)c2ccc(Br)cc2)N2c3ccccc3C=CC12` (stereo not given), for which the growth is 76.1% (inactive).
Regarding `CCCCCC(=O)Oc1ccc(/C(=C(\C)c2ccccc2)c2ccc(OCCN3CCCCC3)cc2)cc1`, the growth is 79.5% (inactive).
`OC(c1cccc(C(F)(F)F)c1)c1cnccc1NC1CCCCC1` (stereo not given): the growth is 73.5% (inactive).
In the case of `COc1cccc2c1c1nc3cc(C)c(C)cc3nc1n2CCN(C)C`, the growth is 16.9% (inactive).
As to `Cc1cnc(C(=O)Nc2nc3ccc(S(=O)(=O)Nc4ccc(C5(C(F)(F)F)CC5)cc4)cc3[nH]2)cn1`, the growth is 34.5% (inactive).
On to `Cc1ccc(-n2nc3c(c(C#N)c2=O)CC(c2ccccc2[N+](=O)[O-])C([N+](=O)[O-])=C3O)cc1` (stereo not given), for which the growth was 91.8% (inactive).
`CN(C)CC(O)c1ccc(/C=C/c2ccc(Cl)cc2)cc1` (stereo not given): the growth was -12.3% (active).
For the compound `COc1ccccc1/C(C)=N/NC(=O)CSc1nc2ccccc2c(=O)n1Cc1ccc(S(N)(=O)=O)cc1`, the growth was 102% (inactive).
On to `CCCCCN1C=C/C(=C\C(=O)N(C)c2ccccc2Br)c2ccccc21`, for which the growth was 89.2% (inactive).
For `COc1ccc(/C=C2\Oc3cc(OCCCN4CCCCC4)ccc3C2=O)cc1OC`, the growth was 93.5% (inactive).
With `N#CC(C(=O)/C(=N/NC(=O)c1ccccc1O)C(C#N)c1ccccc1)c1ccccc1` (stereo not given), the growth was 52.5% (inactive).
Take `C=C1C(=O)O[C@H]2[C@H]1CC/C(CNS(=O)(=O)c1cccc3ccccc13)=C\CC[C@@]1(C)O[C@@H]21`: the growth is 11.9% (inactive).
In the case of `O=C(Nc1cccc(C2=NCCN2)c1)c1ccc(-c2ccc(C(=O)Nc3cccc(C4=NCCN4)c3)cc2)cc1`, the growth was 61.7% (inactive).
For `C=C1C(=O)O[C@H]2[C@H]1CC/C(CNC(=O)/C=C/c1ccccc1)=C\CC[C@@]1(C)O[C@@H]21`, the growth was -32.1% (active).
In the case of `CCOC(=O)CCN(CC(C)C)C(=S)Nc1ccccc1` it was 98.3% (inactive).
Regarding `CC(Sc1nc2ccccc2c(=O)n1CCc1ccc(S(N)(=O)=O)cc1)C(=O)Nc1ccc(Cl)cc1` (stereo not given), the growth was 86.2% (inactive).
In the case of `O=c1ccc(-c2nc(N3CCOCC3)c3ccccc3n2)c[nH]1`, the growth was 94.6% (inactive).
On to `CC(=O)c1cc2c(N)c(C(=O)Nc3cccc4ccncc34)sc2nc1C`, for which the growth was 99.9% (inactive).
In the case of `c1ccc2cc(Cn3c(-c4cccc5ccccc45)[n+](Cc4ccc5ccccc5c4)c4c5ccccc5c5ccccc5c43)ccc2c1` it was -82% (active); in that of `O=[N+]([O-])c1cc(Br)c2cccc3c2c1CC3`, 101% (inactive).
Regarding `CNC(=O)c1cccc(Cn2nc(C)c(NC(=O)c3ccc(COc4ccc(C(F)(F)F)cc4C)cc3)c2C)n1`, the growth was 59.8% (inactive).
For the compound `CC(=O)[C@@H]1CC[C@]2(C(N)=O)CC[C@]3(C)[C@H](CC[C@@H]4[C@@]5(C)CCCNC(C)(C)[C@@H]5CC[C@]43C)[C@@H]12`, the growth was 86.5% (inactive).
As to `CC(=O)[C@@H]1CC[C@]2(CO)CC[C@]3(C)[C@H](CC[C@@H]4[C@@]5(C)CCCNC(C)(C)[C@@H]5CC[C@]43C)[C@@H]12`, the growth is 91.2% (inactive).
Consider `Nc1nc(Nc2ccccc2SSc2ccccc2Nc2nc(N)nc(-c3cccs3)n2)nc(-c2ccsc2)n1`, for which the growth is 27.3% (inactive).
Regarding `c1ccc(-c2c(-c3ccccc3)[n+](Cc3ccc4ccccc4c3)c(-c3cccc4ccccc34)n2Cc2ccc3ccccc3c2)cc1`, the growth was -81.6% (active).
